Results as given in PubChem BioAssay AID720704 (The Scripps Research Institute Molecular Screening Center, 2013).
Among all 370,000 compounds or so, about 660 (0.18%) were called active. The full list was thinned out, with actives kept by preference. A number with no mark means an inactive call. No stated cut-off is given here; in the data, active means inhibition above about 11%; inactive means the rest.

The compounds below were run against 1-phosphatidylinositol 4,5-bisphosphate phosphodiesterase beta-3 (Homo sapiens) (UniProt Q01970) (assay: phospholipase C beta3 enzyme inhibition – biochemical, fluorescence, primary screen (AID 720704;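 further: 0% = median of compound wells on plate and 100% = full blocker control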)). Details: Purified PLC-beta3, fluorogenic substrate, at 12.2 µM, stronger effect = higher value.
1-phosphatidylinositol 4,5-bisphosphate phosphodiesterase beta-3 (Homo sapiens), sequence (Q01970 whole entry, looked up): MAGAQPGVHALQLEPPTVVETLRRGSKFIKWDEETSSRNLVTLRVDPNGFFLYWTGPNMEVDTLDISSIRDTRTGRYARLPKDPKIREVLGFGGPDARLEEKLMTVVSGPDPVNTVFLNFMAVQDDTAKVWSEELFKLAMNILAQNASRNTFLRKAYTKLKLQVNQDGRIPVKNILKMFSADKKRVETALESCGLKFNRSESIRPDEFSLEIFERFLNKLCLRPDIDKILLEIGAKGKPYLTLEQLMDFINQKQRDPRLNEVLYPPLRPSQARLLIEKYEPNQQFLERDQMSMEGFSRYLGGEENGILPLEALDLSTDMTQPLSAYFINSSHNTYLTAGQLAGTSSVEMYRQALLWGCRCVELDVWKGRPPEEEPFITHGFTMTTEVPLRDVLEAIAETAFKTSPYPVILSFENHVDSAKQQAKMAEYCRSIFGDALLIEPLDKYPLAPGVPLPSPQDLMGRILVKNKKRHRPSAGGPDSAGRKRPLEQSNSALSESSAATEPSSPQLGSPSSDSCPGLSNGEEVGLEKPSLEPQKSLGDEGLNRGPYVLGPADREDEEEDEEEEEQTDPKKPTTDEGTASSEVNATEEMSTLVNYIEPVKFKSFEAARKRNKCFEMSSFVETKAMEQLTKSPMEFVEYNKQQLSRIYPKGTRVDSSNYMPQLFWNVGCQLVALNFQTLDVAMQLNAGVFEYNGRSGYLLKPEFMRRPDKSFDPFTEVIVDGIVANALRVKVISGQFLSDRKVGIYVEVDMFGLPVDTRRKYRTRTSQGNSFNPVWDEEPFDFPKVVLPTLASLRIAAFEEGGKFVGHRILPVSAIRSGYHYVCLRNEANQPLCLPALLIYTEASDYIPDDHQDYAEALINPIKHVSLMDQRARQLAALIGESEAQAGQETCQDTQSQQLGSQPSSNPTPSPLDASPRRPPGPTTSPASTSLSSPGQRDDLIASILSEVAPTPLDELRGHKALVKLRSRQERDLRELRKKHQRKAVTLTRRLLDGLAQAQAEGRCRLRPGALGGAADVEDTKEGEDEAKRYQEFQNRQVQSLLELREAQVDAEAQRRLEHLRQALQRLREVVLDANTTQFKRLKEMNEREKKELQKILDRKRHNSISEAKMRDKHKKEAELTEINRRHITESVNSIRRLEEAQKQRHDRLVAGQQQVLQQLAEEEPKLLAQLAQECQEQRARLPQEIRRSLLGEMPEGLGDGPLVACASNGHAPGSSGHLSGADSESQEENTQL

**Q.** How did the inhibition turn out when `CCC(=NCc1ccco1)c1c(O)n(Cc2ccccc2)c(=O)[nH]c1=O` was run?
**A.** Its inhibition is 11.8% (active).

**Q.** How did the inhibition turn out when `CN(C)CCCN=Cc1c(O)n(Cc2ccco2)c(=O)[nH]c1=O` was run?
**A.** The inhibition was -6.13%.

**Q.** `CCCCn1c(O)c(C(CC)=NCc2ccco2)c(=O)[nH]c1=O` was tested. Which inhibition did it give?
**A.** The inhibition was 7%.

**Q.** For `COC(=O)[C@@H]1C(OC(=O)c2ccccc2)CC2CCC1N2C` (stereo not given in full), which inhibition is on record?
**A.** The inhibition was -5.47%.

**Q.** With `CCN1c2nc3c(C)cccn3c(=O)c2CC2(C(=O)N(C)C(=O)N(C)C2=O)C1C` (stereo not given) as the compound, how does the inhibition read?
**A.** Its inhibition is -9.87%.

**Q.** `c1ccc(CC2CCCCN2)cc1` (stereo not given) was tested. Which inhibition did it give?
**A.** Its inhibition is -1.27%.

**Q.** For `CC(C)(C)[C@]1(O)C[C@@H]2OC(=O)C[C@@]23C(=O)O[C@@H]2OC(=O)[C@H](O)[C@]213`, which inhibition is on record?
**A.** Its inhibition is 11.8% (active).

**Q.** Which inhibition does the source give for `CN(C)/C=C(\C=[N+](C)C)c1[nH]ncc1[N+](=O)[O-]` here?
**A.** The inhibition was 3.86%.

**Q.** `Cc1cc(C)cc(NC(=S)NC2CC3CCCC(C2)N3Cc2cccs2)c1` (stereo not given) was tested. Which inhibition did it give?
**A.** Its inhibition is 5.75%.

**Q.** `O=C(COC(=O)Cc1ccccc1)Nc1ccc(F)cc1` was tested. Which inhibition did it give?
**A.** The inhibition was 3.13%.
